Measured values taken from PubChem BioAssay (EPA / NIEHS).
Records with an inconclusive call do not appear. Calls of active or inactive are those of the source. How the source made its calls, unless noted: active means hit-call score of the fitted dose curve at least 0.9, where 1 is the maximum; inactive means score below 0.9.

Assays:
[1] = biological target: Estrogen-related receptor gamma (Homo sapiens) (UniProt P62508); experiment: ATG_ERRg_TRANS: Attagene TRANS-FACTORIAL HepG2 Assay for human Estrogen-Related Receptor gamma (ERRg) (AID 2282977; active means hit-call score of the fitted dose curve at least 0.9, where 1 is the maximum;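 further: hits increase reporter signal over DMSO so potencies reflect activators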); conditions: HepG2 Attagene TRANS reporter, ERRg transactivation
Method in brief: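 Exogenous NR-Gal4 chimera activity was assessed in HepG2 cells bearing transfected GAL4-UAS reporters. After 24 h dosing, total RNA underwent RT-PCR, fluorescent primer extension and HpaI digestion before capillary electrophoresis, with gain of signal scored against DMSO.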

[2] = biological target: Glucocorticoid receptor (Homo sapiens) (UniProt P04150); experiment: ATG_GR_TRANS: Attagene TRANS-FACTORIAL HepG2 Assay for human Glucocorticoid Receptor (GR) (AID 2282978; active means hit-call score of the fitted dose curve at least 0.9, where 1 is the maximum;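 further: activators score as hits since higher reporter transcript over DMSO is fitted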); conditions: HepG2 Attagene TRANS GR reporter, mRNA transcription
Method in brief: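 HepG2 cells transiently transfected with GAL4-UAS reporter units and exogenous GR-Gal4 chimera, dosed 24 h. Reporter mRNA by RT-PCR, FAM labeling, HpaI digest and capillary electrophoresis; gain-of-signal fit versus DMSO.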

[3] = biological target: Oxysterols receptor LXR-alpha (Homo sapiens) (UniProt Q13133); experiment: ATG_LXRa_TRANS: Attagene TRANS-FACTORIAL HepG2 Assay for human Liver X Receptor alpha (LXRa) (AID 2282980; active means hit-call score of the fitted dose curve at least 0.9, where 1 is the maximum); conditions: HepG2 Attagene TRANS reporter, LXRa transactivation
Method in brief: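 HepG2 cells transiently transfected with GAL4-UAS reporter units for chimeric NR-Gal4 proteins, exposed to chemicals for 24 h. Reporter mRNA quantified by RT-PCR and capillary electrophoresis; gain of signal fitted relative to DMSO.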

[4] = biological target: Oxysterols receptor LXR-beta (Homo sapiens) (UniProt P55055); experiment: ATG_LXRb_TRANS: Attagene TRANS-FACTORIAL HepG2 Assay for human Liver X Receptor beta (LXRb) (AID 2282981; active means hit-call score of the fitted dose curve at least 0.9, where 1 is the maximum); conditions: HepG2 Attagene TRANS GAL4-LXRb reporter, mRNA
Method in brief: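 Readout: fluorescent reporter mRNA fragments resolved by capillary electrophoresis after RT-PCR. System: transiently transfected human HepG2, exogenous LXRb-Gal4 chimera driving GAL4-UAS reporter, 24 h dosing. Activity fitted upward against DMSO baseline.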

[5] = biological target: Hepatocyte nuclear factor 4-alpha (Homo sapiens) (UniProt P41235); experiment: ATG_HNF4a_TRANS: Attagene TRANS-FACTORIAL HepG2 Assay for human Hepatocyte Nuclear Factor 4 alpha (HNF4a) (AID 2282982; active means hit-call score of the fitted dose curve at least 0.9, where 1 is the maximum); conditions: HepG2 HNF4a transactivation reporter, mRNA readout
Method in brief: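 Transient MRTU transfection of HepG2, 24 h dosing. Readout: reporter mRNA via RT-PCR + capillary electrophoresis, fluorescence; activity fit upward relative to DMSO control.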

[6] = ATG_M_06_TRANS: Attagene TRANS-FACTORIAL HepG2 Assay for M06 Transcription Factor (Internal Marker) (AID 2282983; active means hit-call score of the fitted dose curve at least 0.9, where 1 is the maximum;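 further: reporter transcript level by RT-PCR then capillary electrophoresis fluorescence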); conditions: HepG2 Attagene TRANS M06 internal marker reporter
Method in brief: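 mRNA levels of a reporter transcript, quantified as FAM fluorescence on capillary electrophoresis, served as readout. HepG2 cells expressing exogenous GAL4-chimera reporter constructs were exposed for 24 h. Gain of signal over DMSO was evaluated.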

[7] = ATG_M_32_TRANS: Attagene TRANS-FACTORIAL HepG2 Assay for M32 Transcription Factor (Internal Marker) (AID 2282984; active means hit-call score of the fitted dose curve at least 0.9, where 1 is the maximum); conditions: HepG2 Attagene TRANS M32 internal marker reporter
Method in brief: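 Read-out: fluorescent reporter cDNA fragments resolved by capillary electrophoresis after RT-PCR of total RNA. Transfected HepG2 cells were exposed to chemical for 24 h. Activity scored in the positive direction relative to DMSO.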

[8] = biological target: Transcriptional activator Myb (Homo sapiens) (UniProt P10242); experiment: ATG_Myb_CIS: Attagene CIS-FACTORIAL HepG2 Assay for human Myeloblastosis (Myb) Proto-Oncogene Transcription Factor (AID 2282986); conditions: HepG2 Attagene CIS-FACTORIAL Myb reporter transcription; actives raise or lower the signal
Method in brief: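 Transiently transfected HepG2 cells carrying a multiplexed cis-promoter reporter set report endogenous Myb activity after 24 h compound exposure. Reporter mRNA is read by RT-PCR with capillary electrophoresis of fluorescent products, fitted bidirectionally against DMSO.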

[9] = biological target: Nuclear respiratory factor 1 (Homo sapiens) (UniProt Q16656); experiment: ATG_NRF1_CIS: Attagene CIS-FACTORIAL HepG2 Assay for human Nuclear Respiratory Factor 1 (NRF1) Orphan Gene (AID 2282987); conditions: HepG2 NRF1 cis-element reporter, Attagene multiplex; actives raise or lower the signal
Method in brief: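 HepG2 cells transiently transfected with multiple cis-regulated reporter units, exposed 24 h. Reporter mRNAs measured by RT-PCR, fluorescent labelling, HpaI digestion and capillary electrophoresis; bidirectional fitting against DMSO.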

[10] = ATG_NFI_CIS: Attagene CIS-FACTORIAL HepG2 Assay for human Nuclear Factor I (NFI) (AID 2282989); conditions: HepG2 cis-regulatory reporter, NFI response element transcription; actives raise or lower the signal
Method in brief: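 Reporter transcription driven by endogenous transcription factors in HepG2 cells; 24 h treatment. Quantitation by labelled RT-PCR fragments on capillary electrophoresis, gain- or loss-of-signal relative to DMSO.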

[11] = ATG_NF_kB_CIS: Attagene CIS-FACTORIAL HepG2 Assay for human Nuclear Factor Kappa B (NF-kB) (AID 2282991); conditions: HepG2 Attagene cis-factorial NF-kB reporter mRNA; actives raise or lower the signal
Method in brief: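 HepG2 cells transfected with cis-promoter-driven reporter units, so endogenous transcription factor activity is measured. Reporter mRNA quantified 24 h after dosing by RT-PCR and capillary electrophoresis, with bidirectional fitting against DMSO.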

[12] = ATG_NRF2_ARE_CIS: Attagene CIS-FACTORIAL HepG2 Assay for human Nuclear Factor Erythroid 2 Related Factor 2 (NFR2) response to Antioxidant Response Elements (ARE) (AID 2282992); conditions: HepG2 Attagene ARE/NRF2 reporter, transcription factor activity; actives raise or lower the signal;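 on AC50: reporter mRNA level measured by RT-PCR and capillary electrophoresis fluorescence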
Method in brief: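 Readout: reporter mRNA quantified by RT-PCR plus FAM-labelled primer extension, HpaI digestion and capillary electrophoresis, 24 h after dosing transfected HepG2 cells. Gain or loss of signal is fitted bidirectionally against DMSO baseline.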

[13] = ATG_Oct_MLP_CIS: Attagene CIS-FACTORIAL HepG2 Assay for human Octamer-Binding Transcription Factor (Oct) (AID 2282993); conditions: HepG2 Attagene cis-factorial Oct reporter, mRNA; actives raise or lower the signal
Method in brief: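 Transfected HepG2 cells, 24 h treatment. Reporter mRNA quantified by RT-PCR–capillary electrophoresis; bidirectional fitting against DMSO.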

[14] = biological target: Cellular tumor antigen p53 (Homo sapiens) (UniProt P04637); experiment: ATG_p53_CIS: Attagene CIS-FACTORIAL HepG2 Assay for human p53 Transcription Factor (AID 2282994); conditions: HepG2 p53 cis-element reporter, Attagene mRNA; actives raise or lower the signal
Method in brief: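 Read-out: reporter mRNA by RT-PCR plus capillary electrophoresis with fluorescence detection. Human HepG2 liver cells carried transfected multi-reporter cis-element constructs, dosed 24 h. Gain or loss of signal fitted bidirectionally against DMSO control.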

[15] = BSK_3C_TissueFactor: BioMAP Diversity Plus: 3C Assay for Tissue Factor Biomarker Activity (AID 2282997); conditions: BioMAP 3C HUVEC, tissue factor biomarker readout; actives raise or lower the signal
Method in brief: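 Tissue Factor measured by ELISA, 24 h after treatment of primary HUVEC in the BioMAP 3C setting.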

[16] = ATG_Hpa5_TRANS: Attagene TRANS-FACTORIAL HepG2 Assay for human GAL4-Hpa5 Hepatocyte Transcription Factor Basal Promoter (AID 2282975; active means hit-call score of the fitted dose curve at least 0.9, where 1 is the maximum;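 further: hits are increases in reporter mRNA over DMSO baseline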); conditions: HepG2 Attagene GAL4-Hpa5 transcription reporter
Method in brief: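 Gain-of-signal versus DMSO is fitted for reporter mRNA quantified by RT-PCR and capillary electrophoresis after 24 h exposure. This endpoint is an internal background marker in transiently transfected HepG2 cells carrying GAL4-UAS reporter units.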

[17] = biological target: Myc proto-oncogene protein (Homo sapiens) (UniProt P01106); experiment: ATG_Myc_CIS: Attagene CIS-FACTORIAL HepG2 Assay for human Myelocytomatosis (Myc) Proto-Oncogene Transcription Factor (AID 2282990); conditions: HepG2, Attagene cis-reporter transcription factor activity; actives raise or lower the signal
Method in brief: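 Transiently transfected HepG2 cells bearing cis-promoter reporter units for endogenous transcription factors; 24 h exposure. Reporter mRNA measured by RT-PCR, 6-FAM primer extension, HpaI cut and capillary electrophoresis; bidirectional fit relative to DMSO.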

[18] = ATG_GAL4_TRANS: Attagene TRANS-FACTORIAL HepG2 Assay for GAL4 (Internal Marker) (AID 2282976; active means hit-call score of the fitted dose curve at least 0.9, where 1 is the maximum); conditions: HepG2 Attagene TRANS GAL4 internal marker reporter
Method in brief: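 Background-control readout: GAL4-UAS reporter transcript in transiently transfected HepG2 cells after 24 h compound exposure. Measured by RT-PCR, 6-FAM primer extension, HpaI digest and capillary electrophoresis; gain-of-signal fit versus DMSO.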

[19] = biological target: Nuclear receptor subfamily 4 group A member 2 (Homo sapiens) (UniProt P43354); experiment: ATG_NURR1_TRANS: Attagene TRANS-FACTORIAL HepG2 Assay for human Nuclear Receptor Related Protein 1 (NURR1) (AID 2282985; active means hit-call score of the fitted dose curve at least 0.9, where 1 is the maximum); conditions: HepG2 Attagene TRANS reporter, mRNA readout
Method in brief: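 Read-out: reporter mRNA induction by RT-PCR plus capillary electrophoresis with fluorescence detection, after 24 h dosing of transfected HepG2 cells. Exogenous NR-Gal4 chimera activity drives GAL4-UAS reporter; activity fitted upward versus DMSO.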

[20] = biological target: Bile acid receptor (Homo sapiens) (UniProt Q96RI1); experiment: ATG_FXR_TRANS: Attagene TRANS-FACTORIAL HepG2 Assay for Farnesoid X Receptor (FXR) (AID 2282979; active means hit-call score of the fitted dose curve at least 0.9, where 1 is the maximum;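 further: hits raise reporter mRNA above DMSO so AC50 marks FXR activation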); conditions: HepG2 Attagene TRANS FXR-GAL4 reporter transcription
Method in brief: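 HepG2 cells were transiently transfected with GAL4-UAS reporters driven by chimeric NR-Gal4 proteins and dosed for 24 h. Reporter mRNA was quantified by RT-PCR, fluorescent labelling, HpaI digestion and capillary electrophoresis, with gain of signal scored versus DMSO.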

Measured: AC50

Sequence of Transcriptional activator Myb (Homo sapiens) (P10242 whole entry, looked up): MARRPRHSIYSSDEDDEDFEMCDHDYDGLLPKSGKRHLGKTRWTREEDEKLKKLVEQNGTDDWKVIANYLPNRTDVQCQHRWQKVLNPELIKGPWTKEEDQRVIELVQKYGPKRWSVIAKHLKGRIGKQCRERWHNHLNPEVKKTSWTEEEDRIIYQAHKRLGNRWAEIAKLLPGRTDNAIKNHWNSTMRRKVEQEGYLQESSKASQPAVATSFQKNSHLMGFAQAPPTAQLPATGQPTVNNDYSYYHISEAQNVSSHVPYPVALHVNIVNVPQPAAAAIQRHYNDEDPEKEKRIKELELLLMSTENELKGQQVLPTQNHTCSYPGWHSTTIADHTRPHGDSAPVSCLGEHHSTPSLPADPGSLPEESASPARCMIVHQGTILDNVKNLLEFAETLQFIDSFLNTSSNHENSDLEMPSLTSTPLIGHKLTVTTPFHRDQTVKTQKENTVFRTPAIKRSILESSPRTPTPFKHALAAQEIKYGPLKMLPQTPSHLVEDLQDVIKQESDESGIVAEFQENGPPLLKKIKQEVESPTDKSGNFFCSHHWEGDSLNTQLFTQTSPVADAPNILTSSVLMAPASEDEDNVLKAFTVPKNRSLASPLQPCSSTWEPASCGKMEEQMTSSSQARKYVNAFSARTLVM
Sequence of Nuclear respiratory factor 1 (Homo sapiens) (Q16656 whole entry, looked up): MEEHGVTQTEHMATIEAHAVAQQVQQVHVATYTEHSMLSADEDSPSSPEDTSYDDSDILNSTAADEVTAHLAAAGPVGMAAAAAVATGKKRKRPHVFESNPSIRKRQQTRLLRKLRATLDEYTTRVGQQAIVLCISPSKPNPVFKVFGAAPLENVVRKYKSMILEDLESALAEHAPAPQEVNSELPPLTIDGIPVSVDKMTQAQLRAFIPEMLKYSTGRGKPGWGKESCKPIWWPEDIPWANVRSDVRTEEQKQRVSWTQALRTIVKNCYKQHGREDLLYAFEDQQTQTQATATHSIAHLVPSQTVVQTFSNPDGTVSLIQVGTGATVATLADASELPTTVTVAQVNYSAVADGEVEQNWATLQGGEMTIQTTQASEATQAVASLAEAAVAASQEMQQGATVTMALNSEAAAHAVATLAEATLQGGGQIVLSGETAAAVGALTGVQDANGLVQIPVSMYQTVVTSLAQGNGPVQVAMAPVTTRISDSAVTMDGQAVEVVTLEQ
Sequence of Glucocorticoid receptor (Homo sapiens) (P04150 whole entry, looked up, the tested form may be a part): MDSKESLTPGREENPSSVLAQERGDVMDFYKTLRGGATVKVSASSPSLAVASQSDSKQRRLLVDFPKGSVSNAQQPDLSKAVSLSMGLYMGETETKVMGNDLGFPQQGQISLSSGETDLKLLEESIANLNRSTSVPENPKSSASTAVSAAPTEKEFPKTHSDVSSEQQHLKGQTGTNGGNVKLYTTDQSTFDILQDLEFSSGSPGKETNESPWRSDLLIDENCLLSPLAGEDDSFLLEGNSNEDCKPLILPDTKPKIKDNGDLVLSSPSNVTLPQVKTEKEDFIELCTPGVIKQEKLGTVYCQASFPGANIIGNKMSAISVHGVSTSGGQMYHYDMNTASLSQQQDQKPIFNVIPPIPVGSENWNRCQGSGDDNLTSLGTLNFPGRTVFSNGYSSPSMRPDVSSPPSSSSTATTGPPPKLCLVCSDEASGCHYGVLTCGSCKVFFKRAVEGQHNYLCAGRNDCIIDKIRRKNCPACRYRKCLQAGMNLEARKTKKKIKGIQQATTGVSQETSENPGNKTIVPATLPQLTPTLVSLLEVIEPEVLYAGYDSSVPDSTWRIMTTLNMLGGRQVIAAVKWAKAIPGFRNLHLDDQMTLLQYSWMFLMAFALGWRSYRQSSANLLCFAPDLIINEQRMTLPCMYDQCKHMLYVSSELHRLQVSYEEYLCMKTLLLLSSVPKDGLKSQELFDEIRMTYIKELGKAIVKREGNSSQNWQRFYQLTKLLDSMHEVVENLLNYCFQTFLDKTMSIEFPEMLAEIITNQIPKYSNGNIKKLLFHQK
Sequence of Cellular tumor antigen p53 (Homo sapiens) (P04637 whole entry, looked up): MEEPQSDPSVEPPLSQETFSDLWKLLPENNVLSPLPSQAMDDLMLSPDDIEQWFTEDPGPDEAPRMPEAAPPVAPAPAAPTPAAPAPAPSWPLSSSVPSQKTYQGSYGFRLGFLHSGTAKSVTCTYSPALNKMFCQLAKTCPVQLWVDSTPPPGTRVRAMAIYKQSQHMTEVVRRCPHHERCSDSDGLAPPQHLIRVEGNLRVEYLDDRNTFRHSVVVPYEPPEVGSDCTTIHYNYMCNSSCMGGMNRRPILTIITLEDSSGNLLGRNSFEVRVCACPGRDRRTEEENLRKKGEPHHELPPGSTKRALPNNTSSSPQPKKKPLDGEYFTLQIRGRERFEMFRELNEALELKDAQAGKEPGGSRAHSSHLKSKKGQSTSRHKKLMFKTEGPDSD
Sequence of Hepatocyte nuclear factor 4-alpha (Homo sapiens) (P41235 whole entry, looked up): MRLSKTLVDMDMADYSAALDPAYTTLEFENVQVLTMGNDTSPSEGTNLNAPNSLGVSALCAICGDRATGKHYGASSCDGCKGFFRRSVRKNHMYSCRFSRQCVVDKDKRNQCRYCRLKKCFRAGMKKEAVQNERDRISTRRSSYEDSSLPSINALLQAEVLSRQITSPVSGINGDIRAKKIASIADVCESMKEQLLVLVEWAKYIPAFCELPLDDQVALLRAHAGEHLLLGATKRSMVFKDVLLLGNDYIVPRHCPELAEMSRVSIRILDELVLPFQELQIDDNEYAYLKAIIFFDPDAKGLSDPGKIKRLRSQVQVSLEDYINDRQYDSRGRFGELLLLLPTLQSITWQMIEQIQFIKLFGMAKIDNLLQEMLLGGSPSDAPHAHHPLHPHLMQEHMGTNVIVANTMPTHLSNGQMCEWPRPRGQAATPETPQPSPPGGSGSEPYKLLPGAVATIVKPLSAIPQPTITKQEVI
Sequence of Myc proto-oncogene protein (Homo sapiens) (P01106 whole entry, looked up): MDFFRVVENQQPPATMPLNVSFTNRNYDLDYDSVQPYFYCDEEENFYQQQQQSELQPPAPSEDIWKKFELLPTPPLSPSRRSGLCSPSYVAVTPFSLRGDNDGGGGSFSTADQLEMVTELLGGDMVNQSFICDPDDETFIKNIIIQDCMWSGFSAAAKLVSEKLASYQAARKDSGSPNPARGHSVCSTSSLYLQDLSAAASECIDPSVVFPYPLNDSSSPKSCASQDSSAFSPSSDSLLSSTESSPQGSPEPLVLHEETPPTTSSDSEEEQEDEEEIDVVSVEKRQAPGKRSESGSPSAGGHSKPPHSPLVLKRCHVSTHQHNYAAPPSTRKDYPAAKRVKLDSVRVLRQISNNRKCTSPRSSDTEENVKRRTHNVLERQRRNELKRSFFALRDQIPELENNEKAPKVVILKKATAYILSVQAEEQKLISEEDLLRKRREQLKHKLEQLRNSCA
Sequence of Estrogen-related receptor gamma (Homo sapiens) (P62508 whole entry, looked up, the tested form may be a part): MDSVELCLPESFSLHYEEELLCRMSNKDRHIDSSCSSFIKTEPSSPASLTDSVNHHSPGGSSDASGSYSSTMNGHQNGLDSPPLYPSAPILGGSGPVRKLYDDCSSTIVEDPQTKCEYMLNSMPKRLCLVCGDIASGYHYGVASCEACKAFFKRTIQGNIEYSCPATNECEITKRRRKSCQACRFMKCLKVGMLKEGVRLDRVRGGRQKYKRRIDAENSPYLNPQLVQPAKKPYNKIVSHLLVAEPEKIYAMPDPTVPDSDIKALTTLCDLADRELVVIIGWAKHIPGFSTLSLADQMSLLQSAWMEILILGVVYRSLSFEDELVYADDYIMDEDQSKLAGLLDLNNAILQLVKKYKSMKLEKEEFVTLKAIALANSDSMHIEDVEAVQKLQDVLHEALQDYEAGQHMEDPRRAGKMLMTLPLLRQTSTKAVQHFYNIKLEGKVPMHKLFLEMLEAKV
Sequence of Oxysterols receptor LXR-beta (Homo sapiens) (P55055 whole entry, looked up, the tested form may be a part): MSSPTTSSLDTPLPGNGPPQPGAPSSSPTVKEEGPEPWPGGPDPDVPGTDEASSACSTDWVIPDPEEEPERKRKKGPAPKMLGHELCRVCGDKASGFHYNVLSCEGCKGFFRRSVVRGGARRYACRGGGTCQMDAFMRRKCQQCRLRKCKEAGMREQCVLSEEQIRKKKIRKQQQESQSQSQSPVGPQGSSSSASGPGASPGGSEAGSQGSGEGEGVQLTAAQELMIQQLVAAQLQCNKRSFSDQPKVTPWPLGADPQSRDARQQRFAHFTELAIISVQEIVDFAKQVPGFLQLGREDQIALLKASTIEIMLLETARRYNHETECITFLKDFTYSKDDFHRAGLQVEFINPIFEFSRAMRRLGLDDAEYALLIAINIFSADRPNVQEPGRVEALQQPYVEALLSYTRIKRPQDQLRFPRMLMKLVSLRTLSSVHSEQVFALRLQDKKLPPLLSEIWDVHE
Sequence of Oxysterols receptor LXR-alpha (Homo sapiens) (Q13133 whole entry, looked up, the tested form may be a part): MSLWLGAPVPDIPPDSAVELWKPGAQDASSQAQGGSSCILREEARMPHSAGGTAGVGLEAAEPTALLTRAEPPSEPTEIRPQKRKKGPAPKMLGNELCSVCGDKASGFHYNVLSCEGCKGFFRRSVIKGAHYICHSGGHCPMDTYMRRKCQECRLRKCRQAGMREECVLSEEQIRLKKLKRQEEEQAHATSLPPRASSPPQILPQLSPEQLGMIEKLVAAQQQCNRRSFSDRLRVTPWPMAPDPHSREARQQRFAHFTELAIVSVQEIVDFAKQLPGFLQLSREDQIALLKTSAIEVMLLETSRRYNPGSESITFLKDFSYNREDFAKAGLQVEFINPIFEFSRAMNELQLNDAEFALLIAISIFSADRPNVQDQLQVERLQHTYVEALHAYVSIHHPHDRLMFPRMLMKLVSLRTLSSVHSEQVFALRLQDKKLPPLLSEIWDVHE

Cc1cc(C)nc(Nc2ccccc2)n1
active: [12] 21.6 µM | [13] 12 µM
not listed: [16] | [17] | [18] | [19] | [20]
inactive: all other assays above

CC(C)N1C(=O)N(c2ccccc2)CSC1=NC(C)(C)C
active: [15] 22.9 µM
not listed: [3] | [4] | [5] | [6] | [18] | [19] | [20]
inactive: all other assays above

O=C1C2CC=CCC2C(=O)N1SC(Cl)(Cl)Cl (configuration not stated)
not listed: [2] | [6] | [18] | [19] | [20]
inactive: all other assays above

N#Cc1c[nH]cc1-c1cccc2c1OC(F)(F)O2
active: [19] 7.82 µM | [12] 13.2 µM | [13] 13.9 µM
not listed: [16] | [17] | [20]
inactive: all other assays above

CCOc1nc(C(Cl)(Cl)Cl)ns1
active: [12] 22.9 µM | [13] 43.5 µM
inactive: [1] | [3] | [4] | [8] | [9] | [10] | [11] | [14] | [15]

CS(=O)(=O)c1cc(C(F)(F)F)ccc1C(=O)c1cnoc1C1CC1
active: [12] 19.1 µM | [13] 50 µM
not listed: [5] | [6] | [16] | [18] | [19] | [20]
inactive: all other assays above

CCCCOCN(C(=O)CCl)c1c(CC)cccc1CC
active: [12] 0.547 µM | [15] 16 µM
not listed: [6] | [16] | [18]
inactive: all other assays above
